Numbering of substitutions follows the chain as printed.

The source of these data is article PMC5700166.

Assay in all cases: protein-binding microarray (PBM); PBM: ~300 nM protein, 6 mM HEPES pH 7.8, 80 mM KCl, 0.5 mM EDTA, 0.5 mM EGTA, 6% glycerol, 35 ng/ul poly-dIdC, 1% milk, 1 h, room temperature; Ap Aiptasia and Nv Nematostella (sea anemones) / Co Capsaspora / Aq Amphimedon (sponge) / Dm Drosophila / Hu human; RHD is the Rel homology domain; high values mean tight binding
Settings in all cases: dsDNA, one strand shown

The target of one assay is T1, GST-Ap-NF-kB RHD (Exaiptasia pallida (Aiptasia), UniProt A0A913YAJ5 2-422).
T1 sequence: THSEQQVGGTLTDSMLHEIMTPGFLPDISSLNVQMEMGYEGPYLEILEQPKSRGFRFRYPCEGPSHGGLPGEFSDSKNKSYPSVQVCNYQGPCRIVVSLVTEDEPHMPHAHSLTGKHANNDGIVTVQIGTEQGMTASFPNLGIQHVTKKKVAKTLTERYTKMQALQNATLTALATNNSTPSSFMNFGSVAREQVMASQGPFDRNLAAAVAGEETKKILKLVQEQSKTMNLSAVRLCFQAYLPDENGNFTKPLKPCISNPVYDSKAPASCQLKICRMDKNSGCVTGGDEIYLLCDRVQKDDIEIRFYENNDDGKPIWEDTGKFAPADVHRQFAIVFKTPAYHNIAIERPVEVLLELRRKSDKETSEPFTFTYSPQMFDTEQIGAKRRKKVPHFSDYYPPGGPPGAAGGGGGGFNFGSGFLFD

Assay [1] deals with T2, GST-Nv-NF-kB (Cys allele) (Nematostella vectensis, UniProt E5G601 2-411).
T2 sequence: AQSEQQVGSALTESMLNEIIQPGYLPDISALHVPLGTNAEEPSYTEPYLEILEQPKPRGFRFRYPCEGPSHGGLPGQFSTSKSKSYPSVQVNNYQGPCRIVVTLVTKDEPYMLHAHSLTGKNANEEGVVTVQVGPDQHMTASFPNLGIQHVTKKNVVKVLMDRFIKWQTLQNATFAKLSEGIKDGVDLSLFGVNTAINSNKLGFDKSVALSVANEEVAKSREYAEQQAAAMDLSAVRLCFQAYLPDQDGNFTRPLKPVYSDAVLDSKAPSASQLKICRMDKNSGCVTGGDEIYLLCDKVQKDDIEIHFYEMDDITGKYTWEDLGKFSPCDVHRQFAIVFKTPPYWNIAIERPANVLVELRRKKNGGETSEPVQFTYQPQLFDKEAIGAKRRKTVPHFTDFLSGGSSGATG

For assay [2], the target named is T3, GST-Nv-NF-kB (Ser allele) (Nematostella vectensis, UniProt A7UNT2 2-411).
T3 sequence: T2 sequence with Q21R, C66S, S207N, E215Q, V217A, E225K, A268E, D399E

The target in a further assay is T4, GST-Co-NF-kB (Capsaspora owczarzaki, UniProt F1ARL5 200-546).
T4 sequence: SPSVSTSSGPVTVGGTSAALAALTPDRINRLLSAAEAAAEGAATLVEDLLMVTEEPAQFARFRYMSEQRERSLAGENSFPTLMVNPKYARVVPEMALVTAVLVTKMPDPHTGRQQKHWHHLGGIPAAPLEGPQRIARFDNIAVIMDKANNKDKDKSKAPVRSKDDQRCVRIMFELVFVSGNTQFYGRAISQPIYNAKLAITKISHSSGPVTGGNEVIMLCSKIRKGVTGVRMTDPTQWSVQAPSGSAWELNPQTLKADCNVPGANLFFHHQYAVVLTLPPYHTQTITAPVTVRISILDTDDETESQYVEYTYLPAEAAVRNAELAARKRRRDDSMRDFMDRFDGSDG

A further assay has as its target T5, GST-Dm-Relish (Drosophila melanogaster, UniProt Q94527 99-473).
T5 sequence: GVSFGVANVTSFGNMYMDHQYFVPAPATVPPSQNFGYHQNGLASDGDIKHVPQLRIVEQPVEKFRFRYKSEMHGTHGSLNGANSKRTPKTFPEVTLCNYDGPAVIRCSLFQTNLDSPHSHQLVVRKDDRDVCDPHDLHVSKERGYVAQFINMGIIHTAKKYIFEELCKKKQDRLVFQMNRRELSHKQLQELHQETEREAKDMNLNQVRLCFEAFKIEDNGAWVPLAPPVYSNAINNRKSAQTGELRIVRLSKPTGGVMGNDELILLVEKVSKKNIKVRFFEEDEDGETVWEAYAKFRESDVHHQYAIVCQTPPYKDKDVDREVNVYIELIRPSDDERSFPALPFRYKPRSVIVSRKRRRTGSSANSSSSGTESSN

In another assay the target is T6, GST-Aq-NF-kB (Amphimedon queenslandica, UniProt A9Y5G7 2-389).
T6 sequence: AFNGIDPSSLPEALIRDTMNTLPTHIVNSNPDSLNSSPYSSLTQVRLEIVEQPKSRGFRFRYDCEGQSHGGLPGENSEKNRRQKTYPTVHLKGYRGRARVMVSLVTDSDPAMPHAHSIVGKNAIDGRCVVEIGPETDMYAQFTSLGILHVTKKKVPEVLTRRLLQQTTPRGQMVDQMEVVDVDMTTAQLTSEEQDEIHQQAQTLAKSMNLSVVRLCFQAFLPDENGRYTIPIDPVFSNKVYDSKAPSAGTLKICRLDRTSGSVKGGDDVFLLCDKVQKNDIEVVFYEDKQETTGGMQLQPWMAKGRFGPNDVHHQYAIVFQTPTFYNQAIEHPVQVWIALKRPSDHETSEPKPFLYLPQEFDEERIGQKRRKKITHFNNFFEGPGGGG

For a further assay, the target named is GST-Hu-p50 (Homo sapiens, UniProt P19838 7-356).
Sequence of GST-Hu-p50 (P19838 7-356): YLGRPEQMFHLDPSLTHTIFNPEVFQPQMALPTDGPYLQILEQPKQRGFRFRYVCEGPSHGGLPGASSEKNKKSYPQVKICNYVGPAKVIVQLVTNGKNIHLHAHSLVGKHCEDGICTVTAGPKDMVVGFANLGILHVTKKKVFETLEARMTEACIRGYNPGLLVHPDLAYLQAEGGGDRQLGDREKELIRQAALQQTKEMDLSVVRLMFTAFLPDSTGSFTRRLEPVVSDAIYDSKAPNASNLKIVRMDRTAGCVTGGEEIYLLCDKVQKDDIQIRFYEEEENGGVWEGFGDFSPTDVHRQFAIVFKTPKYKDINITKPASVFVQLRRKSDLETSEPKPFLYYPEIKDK

Turning to “CCGATTAACATCAGAAATTCCCCTGATGTTAATCGGGTCTTGATTCGCTTGACGCTGCTG”, the binding signal with GST-Ap-NF-kB RHD was found to be 9.89 z-score; in assay [1], 12.3 z-score; in assay [2], 13.2 z-score; in the assay with GST-Co-NF-kB, 8.74 z-score; with GST-Dm-Relish it was 8.87 z-score; with GST-Aq-NF-kB it was 8.89 z-score. The same sequence gave a binding signal with GST-Hu-p50 of 7.96 z-score.
With “CCGATTAACATCAGGGGAACTTATGATGTTAATCGGGTCTTGATTCGCTTGACGCTGCTG”, the binding signal worked out at 7.4 z-score with GST-Ap-NF-kB RHD; 8.58 z-score in assay [1]; 8.41 z-score in assay [2]; 7.21 z-score with GST-Co-NF-kB; 7.11 z-score with GST-Dm-Relish; 6.48 z-score with GST-Aq-NF-kB. In addition, the binding signal with GST-Hu-p50 turned out to be 5.95 z-score.
For “CCGATTAACATCAAGGGGGAAAATGATGTTAATCGGGTCTTGATTCGCTTGACGCTGCTG”, the binding signal with GST-Ap-NF-kB RHD was found to be 6.85 z-score; in assay [1], 6.58 z-score; in assay [2], 10.6 z-score; with GST-Co-NF-kB it was 9.03 z-score; with GST-Dm-Relish, 4.2 z-score; with GST-Aq-NF-kB, 6.14 z-score. The same sequence registered a binding signal with GST-Hu-p50 of 7.34 z-score.
Regarding “CCGATTAACATCACGGGAAAATCTGATGTTAATCGGGTCTTGATTCGCTTGACGCTGCTG”, the binding signal in the assay with GST-Ap-NF-kB RHD worked out at 3.98 z-score; in assay [1], 5.79 z-score; in assay [2], 6.4 z-score; in the assay with GST-Co-NF-kB, 5.43 z-score; with GST-Dm-Relish, 2.07 z-score; with GST-Aq-NF-kB, 5.16 z-score. The same sequence had a binding signal in the assay with GST-Hu-p50 of 3.87 z-score.
In the case of “CCGATTAACATCACATATTCCCCTGATGTTAATCGGGTCTTGATTCGCTTGACGCTGCTG”, the binding signal was 7.49 z-score in the assay with GST-Ap-NF-kB RHD; 8.81 z-score in assay [1]; 9.04 z-score in assay [2]; 7.39 z-score in the assay with GST-Co-NF-kB; 4.55 z-score with GST-Dm-Relish; 6.7 z-score in the assay with GST-Aq-NF-kB. Besides, in the assay with GST-Hu-p50, the binding signal was 5.69 z-score.
In the case of “CCGATTAACATCAAAAATTCCCTTGATGTTAATCGGGTCTTGATTCGCTTGACGCTGCTG”, the binding signal with GST-Ap-NF-kB RHD was 6.05 z-score; in assay [1], 9.28 z-score; in assay [2] it was 8.71 z-score; with GST-Co-NF-kB it was 4.19 z-score; with GST-Dm-Relish, 7.19 z-score; with GST-Aq-NF-kB it was 7.62 z-score. In the assay with GST-Hu-p50, this sequence yielded a binding signal of 6.22 z-score.
As for “CCGATTAACATCAGGGGGGAAACTGATGTTAATCGGGTCTTGATTCGCTTGACGCTGCTG”, the binding signal came to 7.64 z-score in the assay with GST-Ap-NF-kB RHD; 7.15 z-score in assay [1]; 8.2 z-score in assay [2]; 11.1 z-score with GST-Co-NF-kB; 5.47 z-score in the assay with GST-Dm-Relish; 5.87 z-score with GST-Aq-NF-kB. The same sequence gave a binding signal with GST-Hu-p50 of 6.97 z-score.
As to “CCGATTAACATCACTATATCCCCTGATGTTAATCGGGTCTTGATTCGCTTGACGCTGCTG”, the binding signal came to 4.49 z-score with GST-Ap-NF-kB RHD; 4.08 z-score in assay [1]; 5.9 z-score in assay [2]; 3.51 z-score with GST-Co-NF-kB; 2.01 z-score with GST-Dm-Relish; 2.75 z-score with GST-Aq-NF-kB. Also, the binding signal in the assay with GST-Hu-p50 was found to be 3.18 z-score.
For the sequence “CCGATTAACATCAGTACTCCCCATGATGTTAATCGGGTCTTGATTCGCTTGACGCTGCTG”, the binding signal in the assay with GST-Ap-NF-kB RHD came out at 3.64 z-score; in assay [1] it was 2.81 z-score; in assay [2], 2.45 z-score; in the assay with GST-Co-NF-kB it was 2.88 z-score; with GST-Dm-Relish, 4.81 z-score; in the assay with GST-Aq-NF-kB it was 2.35 z-score. This sequence also came in with a binding signal in the assay with GST-Hu-p50 of 2.2 z-score.
With “CCGATTAACATCAAAATTCCCTTTGATGTTAATCGGGTCTTGATTCGCTTGACGCTGCTG”, the binding signal in the assay with GST-Ap-NF-kB RHD was 5.04 z-score; in assay [1], 8.11 z-score; in assay [2], 8.05 z-score; in the assay with GST-Co-NF-kB, 2.62 z-score; with GST-Dm-Relish it was 5.83 z-score; in the assay with GST-Aq-NF-kB, 7.05 z-score. Besides, the binding signal with GST-Hu-p50 amounted to 6.07 z-score.
Take “CCGATTAACATCAACGAATCCCCTGATGTTAATCGGGTCTTGATTCGCTTGACGCTGCTG”: the binding signal with GST-Ap-NF-kB RHD was found to be 6.25 z-score; in assay [1], 6.07 z-score; in assay [2], 8.58 z-score; with GST-Co-NF-kB it was 2.93 z-score; with GST-Dm-Relish it was 4.84 z-score; with GST-Aq-NF-kB it was 3.82 z-score. The same sequence came in with a binding signal with GST-Hu-p50 of 5.69 z-score.
For the sequence “CCGATTAACATCAGGGAAAAACATGATGTTAATCGGGTCTTGATTCGCTTGACGCTGCTG”, the binding signal in the assay with GST-Ap-NF-kB RHD stood at 3.76 z-score; in assay [1], 5.03 z-score; in assay [2], 7.18 z-score; in the assay with GST-Co-NF-kB, 5.51 z-score; with GST-Dm-Relish, 6.52 z-score; with GST-Aq-NF-kB, 5.27 z-score. In the assay with GST-Hu-p50, the binding signal was 4.03 z-score.
